Experimental data: PubChem BioAssay (EPA / NIEHS)
“And” between values parts separate entries of the source, which are not always exact repeats. Equal values may be shown once. Inconclusive results are not listed. Where a structure was tested more than once in an assay, its records may differ in their call. The source made the active and inactive calls. The calls were made as follows, unless noted: active = hit-call score of the fitted dose curve at least 0.9, where 1 is the maximum; inactive = score below 0.9.

Experiments:
[1] = read-out: succinate dehydrogenase complex iron sulfur subunit B (SDHB), SDHB (gene 6390); assay: LTEA_HepaRG_SDHB: Life Technologies and Expression Analysis (LTEA) Assay for succinate dehydrogenase complex iron sulfur subunit B (SDHB) using HepaRG (AID 2283528); settings: mRNA level, 48 h; actives raise or lower the signal
How it was run: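 HepaRG cells (~100,000/well, plated 48 h) exposed in duplicate for 48 h in serum-free induction medium to 8-point half-log series from 100 uM in 0.5% DMSO; mRNA by qRT-PCR normalised to ACTB, GAPDH, POLR2A; bidirectional fit versus DMSO.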

[2] = read-out: Signal transducer and activator of transcription 3 (Homo sapiens) (UniProt P40763); assay: LTEA_HepaRG_STAT3: Life Technologies and Expression Analysis (LTEA) Assay for Signal transducer and activator of transcription (STAT3) using HepaRG (AID 2283529); settings: mRNA level, 48 h; actives raise or lower the signal
How it was run: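 Differentiated HepaRG cells, serum-free induction medium, dosed 48 h in duplicate, 8 half-log concentrations from 100 uM in 0.5% DMSO. STAT3 mRNA by qRT-PCR, normalised to ACTB, GAPDH, POLR2A; bidirectional fit versus DMSO.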

[3] = read-out: solute carrier (SLCO1B1), SLCO1B1 (gene 10599); assay: LTEA_HepaRG_SLCO1B1: Life Technologies and Expression Analysis (LTEA) Assay for solute carrier (SLCO1B1) using HepaRG (AID 2283530); settings: mRNA level, 48 h; actives raise or lower the signal
How it was run: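 Differentiated human HepaRG cells, plated 48 h, switched to serum-free induction medium and exposed in duplicate for 48 h to 8 half-log concentrations (top 100 uM) in 0.5% DMSO. SLCO1B1 mRNA by TaqMan qRT-PCR, normalized to ACTB/GAPDH/POLR2A.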

[4] = read-out: sulfotransferase 2A1 (SULT2A1), SULT2A1 (gene 6822); assay: LTEA_HepaRG_SULT2A1: Life Technologies and Expression Analysis (LTEA) Assay for sulfotransferase 2A1 (SULT2A1) using HepaRG (AID 2283531); settings: mRNA level, 48 h; actives raise or lower the signal
How it was run: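 Differentiated human HepaRG cells in serum-free induction medium were exposed for 48 h to eight half-log concentrations (top 100 uM, 0.5% DMSO). SULT2A1 mRNA was measured by qRT-PCR, normalized to ACTB, GAPDH and POLR2A, and fitted bidirectionally against DMSO.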

[5] = read-out: Transforming Growth Factor (TGFA), TGFA (gene 7039); assay: LTEA_HepaRG_TGFA: Life Technologies and Expression Analysis (LTEA) Assay for Transforming Growth Factor (TGFA) using HepaRG (AID 2283532); settings: mRNA level, 48 h; actives raise or lower the signal
How it was run: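 Differentiated HepaRG cells exposed 48 hours in serum-free induction medium, 0.5% DMSO vehicle, 8-point half-log series from 100 uM, in duplicate. TGFA mRNA by TaqMan qRT-PCR, normalised to ACTB, GAPDH, POLR2A; bidirectional fit versus DMSO.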

[6] = read-out: Transforming Growth Factor (TGFB1), TGFB1 (gene 7040); assay: LTEA_HepaRG_TGFB1: Life Technologies and Expression Analysis (LTEA) Assay for Transforming Growth Factor (TGFB1) Transporter using HepaRG (AID 2283533); settings: mRNA level, 48 h; actives raise or lower the signal
How it was run: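 Differentiated human HepaRG cells in serum-free induction medium were exposed in duplicate for 48 h to eight concentrations (top 100 uM, half-log steps, 0.5% DMSO). TGFB1 mRNA was quantified by qRT-PCR, normalized to ACTB, GAPDH, POLR2A, and fitted bidirectionally against DMSO.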

[7] = read-out: TIMP1, TIMP1 (gene 7076); assay: LTEA_HepaRG_TIMP1: Life Technologies and Expression Analysis (LTEA) Assay for TIMP1 using HepaRG (AID 2283534); settings: mRNA level, 48 h; actives raise or lower the signal;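 also: TaqMan qRT-PCR signal normalized to ACTB GAPDH and POLR2A housekeeping genes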
How it was run: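 Differentiated human HepaRG cells in serum-free induction medium were exposed 48 h to chemicals (8 half-log concentrations, top 100 uM, 0.5% DMSO). TIMP1 mRNA was quantified by TaqMan qRT-PCR, normalized to ACTB/GAPDH/POLR2A; bidirectional fit versus DMSO.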

[8] = read-out: Tumor necrosis factor receptor 1 (TNFRSF1A), TNFRSF1A (gene 7132); assay: LTEA_HepaRG_TNFRSF1A: Life Technologies and Expression Analysis (LTEA) Assay for Tumor necrosis factor receptor 1 (TNFRSF1A) using HepaRG (AID 2283535); settings: mRNA level, 48 h; actives raise or lower the signal
How it was run: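 Differentiated human HepaRG cells were exposed in duplicate for 48 h in serum-free induction medium to eight concentrations (top 100 uM, half-log steps, 0.5% DMSO). TNFRSF1A mRNA was quantified by qRT-PCR, normalized to ACTB, GAPDH and POLR2A, then fitted bidirectionally against DMSO.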

[9] = read-out: Thyroid Hormone Responsive (THRSP), THRSP (gene 7069); assay: LTEA_HepaRG_THRSP: Life Technologies and Expression Analysis (LTEA) Assay for Thyroid Hormone Responsive (THRSP) using HepaRG (AID 2283536); settings: mRNA level, 48 h; actives raise or lower the signal
How it was run: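 Differentiated HepaRG cells treated 48 h in serum-free induction medium with 8 half-log concentrations up to 100 uM (0.5% DMSO), duplicates. THRSP mRNA by TaqMan qRT-PCR normalised to ACTB, GAPDH, POLR2A; bidirectional fit versus DMSO.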

[10] = read-out: UDP glucuronosyltransferase (UGT1A1), UGT1A1 (gene 54658); assay: LTEA_HepaRG_UGT1A1: Life Technologies and Expression Analysis (LTEA) Assay for UDP glucuronosyltransferase (UGT1A1) using HepaRG (AID 2283538); settings: mRNA level, 48 h; actives raise or lower the signal
How it was run: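 Readout is UGT1A1 transcript level by qRT-PCR, normalized to three housekeeping genes, after 48 h chemical treatment of HepaRG cells. Concentrations ran from 100 uM down in half-log steps with 0.5% DMSO, and gain or loss relative to DMSO was fitted.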

[11] = read-out: UDP glucuronosyltransferase (UGT1A6), UGT1A6 (gene 54578); assay: LTEA_HepaRG_UGT1A6: Life Technologies and Expression Analysis (LTEA) Assay for UDP glucuronosyltransferase (UGT1A6) using HepaRG (AID 2283539); settings: mRNA level, 48 h; actives raise or lower the signal
How it was run: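 Human HepaRG cells were dosed for 48 h in serum-free induction medium with 0.5% DMSO vehicle, eight-point half-log series from 100 uM, in duplicate. UGT1A6 mRNA was measured by qRT-PCR, normalized to ACTB, GAPDH, POLR2A, and fitted bidirectionally against DMSO.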

[12] = read-out: X-box binding protein 1 (XBP1), XBP1 (gene 7494); assay: LTEA_HepaRG_XBP1: Life Technologies and Expression Analysis (LTEA) Assay for X-box binding protein 1 (XBP1) using HepaRG (AID 2283540); settings: mRNA level, 48 h; actives raise or lower the signal
How it was run: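 Differentiated human HepaRG cells in serum-free induction medium were exposed in duplicate for 48 h to eight half-log concentrations up to 100 uM in 0.5% DMSO. XBP1 mRNA was quantified by qRT-PCR, normalised to ACTB, GAPDH and POLR2A, with bidirectional fitting against DMSO.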

[13] = LTEA_HepaRG_LDH_cytotoxicity: Cytotoxicity Assessment in the Life Technologies and Expression Analysis (LTEA) Assay (AID 2283563; active = hit-call score of the fitted dose curve at least 0.9, where 1 is the maximum;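 as to AC50: LDH activity released into spent culture medium as a marker of cell death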)
How it was run: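 Differentiated human HepaRG cells, plated 48 h beforehand, were switched to serum-free induction medium and exposed for 48 h to eight half-log concentrations (top 100 uM) in 0.5% DMSO. LDH was measured in spent medium; activity was fitted relative to DMSO vehicle.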

[14] = ATG_XTT_Cytotoxicity: Cytotoxicity Assessment in the Attagene TRANS-FACTORIAL HepG2 Assay (AID 2283584; active = hit-call score of the fitted dose curve at least 0.9, where 1 is the maximum)
How it was run: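 HepG2 human liver cells, transiently transfected with multiple GAL4-UAS reporter units, were dosed and read at 24 h by XTT as cell number. Loss of signal was fitted relative to DMSO negative control baseline.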

[15] = read-out: Cellular tumor antigen p53 (Homo sapiens) (UniProt P04637); assay: LTEA_HepaRG_TP53: Life Technologies and Expression Analysis (LTEA) Assay for Tumor Protein P53 (TP53) using HepaRG (AID 2283537); settings: mRNA level, 48 h; actives raise or lower the signal
How it was run: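 Differentiated HepaRG cells in serum-free induction medium exposed 48 h in duplicate to 8 half-log concentrations, top 100 uM, 0.5% DMSO. TP53 mRNA by TaqMan qRT-PCR (Fluidigm), normalized to ACTB, GAPDH, POLR2A; fitted bidirectionally versus DMSO.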

[16] = molecular target: Cellular tumor antigen p53 (Homo sapiens) (UniProt P04637); assay: TOX21_p53_BLA_p2_ratio: Tox21 HCT-116 p53 Agonism Beta-lactamase Assay, Ratio, Phase 2 (AID 2283592; active = hit-call score of the fitted dose curve at least 0.9, where 1 is the maximum)
How it was run: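 HCT116 cells carrying a p53-responsive beta-lactamase reporter were plated, incubated 5 h at 37C, then dosed with compounds in DMSO (217-fold dilution) for 16 h. CCF4-AM substrate was added for 2 h at room temperature; the 460/530 nm emission ratio gave gain-of-signal activity relative to DMSO.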

[17] = molecular target: Cellular tumor antigen p53 (Homo sapiens) (UniProt P04637); assay: TOX21_p53_BLA_p3_ratio: Tox21 HCT-116 p53 Agonism Beta-lactamase Assay, Ratio, Phase 3 (AID 2283596; active = hit-call score of the fitted dose curve at least 0.9, where 1 is the maximum)
How it was run: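 HCT116 p53-bla cells (4000/well) given compound in DMSO (217-fold dilution) after 5 h, incubated 16 h at 37C. CCF4-AM substrate 2 h at room temperature; 460/530 nm emission ratio, gain fitted against DMSO.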

[18] = TOX21_p53_BLA_p2_viability: Viability Assessment in the Tox21 HCT-116 p53 Agonism Beta-lactamase Assay, Phase 2 (AID 2283591; active = hit-call score of the fitted dose curve at least 0.9, where 1 is the maximum;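 also: compound exposure lasted 16 h at 37 °C; actives lower the ATP signal meaning cytotoxicity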)
How it was run: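 HCT116 p53-bla cells, 4000/well, dosed after 5 h plating (217-fold dilution of DMSO stocks) and incubated 16 h at 37C. Viability taken as cellular ATP by CellTiter-Glo luminescence after 30 min RT; signal loss marks cytotoxicity.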

[19] = TOX21_p53_BLA_p3_viability: Viability Assessment in the Tox21 HCT-116 p53 Agonism Beta-lactamase Assay, Phase 3 (AID 2283593; active = hit-call score of the fitted dose curve at least 0.9, where 1 is the maximum;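 also: cells exposed to compound for 16 h before reading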)
How it was run: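 HCT116 cells, 4000/well, dosed 5 h after plating by pin transfer (217-fold dilution from DMSO stock) and incubated 16 h at 37C, 5% CO2. Viability read as ATP luminescence with CellTiter-Glo after 30 min at room temperature.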

[20] = TOX21_p53_BLA_p4_viability: Viability Assessment in the Tox21 HCT-116 p53 Agonism Beta-lactamase Assay, Phase 4 (AID 2283597; active = hit-call score of the fitted dose curve at least 0.9, where 1 is the maximum;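 also: hits lower the luminescence signal meaning cytotoxicity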)
How it was run: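 HCT116 p53-bla cells (4000/well) rested 5 h at 37C, then received compounds in DMSO (217-fold dilution) for 16 h at 37C, 5% CO2. CellTiter-Glo was added after the CCF4-AM read, and luminescence was read after 30 min at room temperature.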

Measured: AC50

Sequence of Cellular tumor antigen p53 (Homo sapiens) (P04637 whole entry, looked up): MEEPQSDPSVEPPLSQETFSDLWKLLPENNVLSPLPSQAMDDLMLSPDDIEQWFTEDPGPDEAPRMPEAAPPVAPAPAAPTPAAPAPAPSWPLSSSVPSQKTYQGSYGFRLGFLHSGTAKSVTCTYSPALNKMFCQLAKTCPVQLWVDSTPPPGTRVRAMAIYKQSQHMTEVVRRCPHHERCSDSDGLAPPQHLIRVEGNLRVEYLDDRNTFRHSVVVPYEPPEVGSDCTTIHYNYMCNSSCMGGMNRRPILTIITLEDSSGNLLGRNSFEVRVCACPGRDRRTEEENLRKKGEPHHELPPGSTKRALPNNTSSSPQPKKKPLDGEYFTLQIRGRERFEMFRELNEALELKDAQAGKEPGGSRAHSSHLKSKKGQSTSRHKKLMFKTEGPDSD
Sequence of Signal transducer and activator of transcription 3 (Homo sapiens) (P40763 whole entry, looked up): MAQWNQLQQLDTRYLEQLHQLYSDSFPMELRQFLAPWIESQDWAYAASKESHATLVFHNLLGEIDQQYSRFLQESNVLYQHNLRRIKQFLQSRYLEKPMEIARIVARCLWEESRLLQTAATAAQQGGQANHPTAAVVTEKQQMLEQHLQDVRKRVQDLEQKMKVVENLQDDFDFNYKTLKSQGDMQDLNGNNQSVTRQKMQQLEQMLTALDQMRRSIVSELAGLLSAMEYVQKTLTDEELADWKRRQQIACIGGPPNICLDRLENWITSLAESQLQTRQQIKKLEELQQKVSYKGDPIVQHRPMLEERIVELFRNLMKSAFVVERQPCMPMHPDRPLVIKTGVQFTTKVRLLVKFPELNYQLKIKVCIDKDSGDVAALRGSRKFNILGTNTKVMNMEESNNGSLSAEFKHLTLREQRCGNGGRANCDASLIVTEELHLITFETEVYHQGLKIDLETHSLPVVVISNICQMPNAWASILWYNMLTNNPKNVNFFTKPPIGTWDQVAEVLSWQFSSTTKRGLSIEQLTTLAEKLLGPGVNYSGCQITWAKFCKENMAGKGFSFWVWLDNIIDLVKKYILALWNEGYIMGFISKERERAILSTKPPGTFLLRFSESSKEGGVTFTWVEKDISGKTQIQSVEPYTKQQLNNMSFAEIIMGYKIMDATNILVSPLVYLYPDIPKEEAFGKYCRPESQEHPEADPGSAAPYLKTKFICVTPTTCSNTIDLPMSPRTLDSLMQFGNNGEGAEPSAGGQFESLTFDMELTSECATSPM

C/C=C/c1ccc(OC)cc1
inactive: [1] | [2] | [3] | [4] | [5] | [6] | [7] | [8] | [9] | [10] | [11] | [12] | [13] | [14]

C=CCCCCCCCCCCCC
inactive: [1] | [2] | [3] | [4] | [5] | [6] | [7] | [9] | [15] | [10] | [11] | [12] | [13] | [14] | [16] | [17]

CCCCC(CC)COC(=O)CCCCCCCC(=O)OCC(CC)CCCC (centres undefined)
inactive: [1] | [2] | [3] | [4] | [5] | [6] | [7] | [9] | [15] | [10] | [11] | [12] | [13] | [14] | [18] | [16] | [19] | [17] | [20]

CCc1nc(N)nc(N)c1-c1ccc(Cl)cc1
inactive: [1] | [2] | [3] | [5] | [6] | [7] | [15] | [10] | [11] | [12] | [14] | [18] | [16] | [17]
active: [4] 1.33 µM | [9] 76.3 µM | [13] 66.1 µM | [18] 17.2 µM and 11.8 µM | [16] 58.9 µM and 27 µM | [19] 46.1 µM and 18.5 µM | [20] 18.3 µM and 15.9 µM and 10.4 µM

CC(C)(C)c1ccccc1
inactive: [1] | [2] | [3] | [4] | [5] | [6] | [7] | [9] | [15] | [10] | [11] | [12] | [13] | [14] | [19] | [17] | [20]

CC(C)OC(=O)C(C)(C)Oc1ccc(C(=O)c2ccc(Cl)cc2)cc1
active: [10] 3.76 µM | [11] 0.0504 µM
inactive: [1] | [2] | [3] | [4] | [5] | [6] | [7] | [8] | [9] | [12] | [13] | [14]

CC1=C(C)S(=O)(=O)CCS1(=O)=O
inactive: [1] | [2] | [4] | [6] | [7] | [10] | [13] | [14] | [18] | [16] | [17] | [20]
active: [3] 88.2 µM | [5] 50 µM | [9] 80 µM | [15] 50 µM | [11] 0.282 µM | [12] 91 µM
